Test results: the supplement of paper PMC6555819

Key:
Test in all cases: PBM binding z-score (relative to random genomic background probes); higher = stronger binding; sequences stand for … in GC…GCGATTGACAGCGTAGAATGAAGG
[1] = test system: FXR:RXRa (NR concentration 270 nM, RXRa partner concentration 90 nM)
In short: (§1)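 The probes on custom Agilent 4×180K protein-binding microarrays were double-stranded, with 34-nt variable regions bearing direct-repeat seeds, single-nucleotide variants, half-site ablations and random human genomic background sequences. Incubation lasted 1 h with ligand-free nuclear receptor dimers in PBS pH 7.4, 2% milk, 0.02% Triton X-100, 1 mM DTT, 0.2 mg/mL BSA and 0.4 mg/ml salmon testes DNA. Antibodies against each partner (one per run) detected bound dimers, and fluorescence scans were regression-normalized. Binding z-scores take the random background probes as reference.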

[2] = test system: LXRa:RXRa (NR concentration 270 nM, RXRa partner concentration 90 nM)
In short: as §1

[3] = test system: LXRa homodimer (NR concentration 270 nM)
In short: as §1

[4] = test system: LXRb:RXRa (NR concentration 270 nM, RXRa partner concentration 90 nM)
In short: as §1

[5] = test system: LXRb homodimer (NR concentration 270 nM)
In short: as §1

[6] = test system: PPARa:RXRa (NR concentration 270 nM, RXRa partner concentration 90 nM)
In short: as §1

[7] = test system: PPARg:RXRa (NR concentration 180 nM, RXRa partner concentration 90 nM)
In short: as §1

[8] = test system: PPARg:RXRa 270nM:90nM, anti-RXR (NR concentration 270 nM, RXRa partner concentration 90 nM)
In short: as §1

[9] = test system: PPARg:RXRa 30nM:10nM, anti-RXR (NR concentration 30 nM, RXRa partner concentration 10 nM)
In short: as §1

[10] = test system: PPARg:RXRa 90nM:30nM, anti-RXR (NR concentration 90 nM, RXRa partner concentration 30 nM)
In short: as §1

[11] = test system: PPARg:RXRa DBDmut IVT, anti-RXR (DBD mutation: RXRa K156A/R161A, NR concentration 270 nM, RXRa partner concentration 90 nM)
In short: as §1

[12] = test system: PPARg:RXRa IVT, anti-PPARg (NR concentration 270 nM, RXRa partner concentration 90 nM)
In short: as §1

[13] = test system: PPARg DBDmut:RXRa IVT, anti-PPARg (DBD mutation: PPARg1 K132A/R137A, NR concentration 270 nM, RXRa partner concentration 90 nM)
In short: as §1

[14] = test system: PPARg DBDmut IVT, anti-PPARg (DBD mutation: PPARg1 K132A/R137A, NR concentration 270 nM)
In short: as §1

[15] = test system: PPARg homodimer (NR concentration 180 nM)
In short: as §1

[16] = test system: PXR:RXRa (NR concentration 270 nM, RXRa partner concentration 90 nM)
In short: as §1

[17] = test system: PXR homodimer (NR concentration 270 nM)
In short: as §1

[18] = test system: RARa:RXR (NR concentration 270 nM, RXRa partner concentration 90 nM)
In short: as §1

[19] = test system: RARa homodimer (NR concentration 270 nM)
In short: as §1

[20] = test system: RARb:RXRa (NR concentration 270 nM, RXRa partner concentration 90 nM)
In short: as §1

Sequence	PBM binding z-score [1]	PBM binding z-score [2]	PBM binding z-score [3]	PBM binding z-score [4]	PBM binding z-score [5]	PBM binding z-score [6]	PBM binding z-score [7]	PBM binding z-score [8]	PBM binding z-score [9]	PBM binding z-score [10]	PBM binding z-score [11]	PBM binding z-score [12]	PBM binding z-score [13]	PBM binding z-score [14]	PBM binding z-score [15]	PBM binding z-score [16]	PBM binding z-score [17]	PBM binding z-score [18]	PBM binding z-score [19]	PBM binding z-score [20]
GGAACGAGGGCAAATTTGATAGCATCTGTCGACG	0.712	0.506	-0.407	0.682	0.0825	1.51	1.19	1.13	-0.00323	0.82	3.93	2.76	0.00863	-0.28	0.201	0.608	0.0405	0.115	0.0323	2.19
ATCGAAAGGTCGCGAGGTGAGTATACAGAAAGGC	5.31	4.1	-0.00351	3.19	-0.0982	5.26	4.54	4.93	1.89	3.56	0.5	3.13	1.02	0.918	1.25	3.33	0.012	4.35	0.464	4.48
CGTCCAAGGTCAAAGGTCAGTGACGAGATGACGG	8.29	6.97	3.55	6.4	2.01	7.03	10.8	9.11	8.03	9.31	4.07	5.8	1.24	0.0683	6.48	7.17	2.08	8.72	2.59	5.86
CGTCCAAGGTCAGACAGGTCAGTGAATGCCGAGT	5.43	4.15	1.39	3.43	0.134	4.25	2.72	3.38	0.54	1.85	2.43	2.79	-0.527	-0.665	2.82	4.38	6.4	4.28	0.847	4.93
CGTCCAATGTCAAGGTCAGTGAAAGAGACTCGAA	2.47	1.92	0.422	1.76	0.286	2.67	0.791	1	-0.104	0.482	0.498	1.27	0.404	-0.348	2.25	2.17	0.697	2.26	0.775	3.69
CCGAGAAGGTTATGGGGCATTCAGGCAACGGTGA	1.63	1.52	0.000193	1.24	-0.242	2.89	1.15	1.75	-0.0865	0.883	0.959	1.38	-0.265	-0.895	1.08	0.668	0.111	1.54	-0.0567	2.08
TCATATAGGTAAAAGGTGAAAATCGGTGTGGTAA	2.32	2.08	0.347	2.14	0.2	5.34	9.36	8.69	8.68	9.26	5.1	5.08	1.43	0.511	2.07	1.97	0.321	3.05	1.48	1.78
AGAATGAGGTTATAAGTAGATCAGGGAAGAAAGT	1.94	1.59	0.0372	1.73	0.269	2.96	2.67	2.94	1.34	2.45	3.03	2.5	0.674	0.782	1.83	1.47	0.923	1.88	0.571	1.25
TCGAGTAGGTTACCAGTGGGGCATTCAGCTTTCT	-0.0125	1.19	-0.24	0.725	-0.623	1.16	0.278	1.36	1.05	1.36	3.82	3.43	-0.827	-0.418	0.236	-0.206	-0.913	0.372	-1.02	0.865
CGTAAAAGTTCAACTAAGGTAACGTAAAGCACGC	6.53	5.88	4.08	3.97	1.96	4.78	2.86	3.53	1.02	2.58	0.183	1.6	1.17	1.06	2.7	4.97	2.61	3.8	1.67	5.13
TCTATTAGTTGATTATGGCAACCGAAACAGCGGA	0.958	0.726	0.306	0.64	1.08	0.209	0.113	1.91	4.11	3.45	2.17	0.613	1.3	1.66	1.37	0.553	0.671	0.747	1.89	0.407
CGAACTAGGTCATCCAAGACAGTGAATACATTGA	4.2	2.37	0.551	2.26	0.197	4.78	8.08	6.67	4.23	5.9	8.33	8.19	3.65	2.15	1.93	1.67	0.36	2.67	1.01	3.95
TCTCGGAGGACACTAAGGTCAGAGCTTTCCAGAG	1.87	1.63	0.625	1.5	-0.615	2.32	0.459	1.84	2.1	1.81	1.61	1.22	-0.543	-1.32	1.72	3.24	6.61	2.71	-0.0898	3.32
CGACAAAGTTCAACTAAGGTAACGTAAAGCACGC	6.54	5.86	3.44	4.09	1.92	4.93	4.38	4.95	2.16	3.95	0.248	1.7	0.707	1.21	2.54	5.16	3.06	3.51	0.942	5.07
ATACCAAGGTGCTCGTGAGGTCGTTGATACTAAC	0.689	0.535	0.19	0.834	-0.238	0.836	0.126	-0.218	-0.413	-0.131	-0.245	0.0535	0.246	0.215	0.541	2.27	0.582	1.85	-0.377	0.57
TAGCCTAGGTCATGGGCGAGTATACCACGCGAAC	4.42	3.43	0.0703	2.28	-0.329	4.15	3.46	3.42	0.67	2.09	1.54	3.26	0.096	-0.639	0.74	1.53	-0.407	2.3	-0.782	3.91
TCGAGTACGTTAGGGGCATTCAGAATGGCGTCGA	-0.212	-0.0926	-0.859	0.0159	-1.01	0.403	0.0548	0.205	0.448	0.552	0.475	-0.595	-1.29	-1.15	-0.704	1.69	5.78	-0.118	-0.866	0.723
CCTTACGGGTCACAAGGTTATAGCACGACGAGCG	5.77	4.34	0.422	3.65	0.114	5.46	5.45	5.85	2.52	4.65	3.76	4.65	0.482	0.244	2.41	3.87	0.686	4.98	1.2	4.15
TCATATAGGTAATACAGGTGTAAGTCGGCATCTA	1.11	1.19	0.352	0.876	0.401	1.28	1.06	2.23	3.93	3	3.63	2.43	1.94	1.17	1	0.767	0.343	0.844	1.25	0.255
CCGACTGGGGCAAAGGTTACTATACTCAGTACGA	1.1	1.13	0.145	1.83	-0.765	4.86	10.7	8.89	8.85	9.45	4.92	5.73	-0.179	-0.335	1.41	1.93	-0.04	3.21	-0.0301	1.86
CAGAGTAGGTTATGGGGCATTCAGGCAACGGTGA	0.558	0.666	0.0454	0.833	-0.04	2.78	4.39	5.4	3.13	5.42	3.95	4.66	1.11	0.548	1.69	0.233	0.246	0.549	0.726	1.23
AGAATGAGGTTAAGACCAGGGAAACAGAATACAT	2.32	1.88	-0.015	1.61	-0.233	3.48	2.1	2.15	0.945	1.71	2.74	2.42	1.4	1.16	0.773	1.03	0.319	1.92	0.687	1.85
CCTTGCGGGTCAAGGTTATAGCACGGGTGGTACG	4.66	3.22	0.11	2.6	-0.432	4.96	5.05	5.18	2.05	4.21	3.71	5.26	-0.0608	-0.506	2.01	2.93	0.309	3.7	0.296	3.82
CGAACTAGGCCATTGACAGGACAGTGAATAGTAA	-0.28	-0.21	0.0668	-0.366	-0.825	1.53	2.02	1.77	0.274	0.972	6.87	5.51	1.09	0.545	0.245	-0.291	0.0591	-0.304	-0.0299	0.565
CGAACTAGGTCAGCCAGGACAGTGAATACATTGA	1.87	0.875	0.291	0.649	-0.648	3.55	6.1	5.28	2.28	4.35	7.76	7.73	1.49	0.655	1.34	0.744	-0.0382	0.595	0.0532	3.45
CTCGAAAGGTCGGTTGAGGTGAGTAGACGGATAA	2.24	1.85	0.0366	1.44	-0.503	2.76	0.386	1.51	0.222	0.586	-0.178	0.996	-0.252	-0.747	0.919	3.03	0.241	2.71	-0.0972	3.11
ATACCAAGGTGAACGTGAGGTCGTTGATACTAAC	3.12	3.08	1.29	2.47	-0.133	2.87	2.13	1.87	0.56	1.48	2.44	3.17	1.14	0.95	1.83	4.23	1.48	3.21	0.99	2.43
GCGACTGGGGCCTCAGCAGGTTACCATAACTTAA	-0.561	-0.698	-0.704	-0.145	-1.25	-0.221	-0.306	-0.849	-0.842	-0.966	-0.00241	-0.47	-1.2	-1.98	-0.186	-0.277	-0.863	0.0865	-1.06	0.0626
